Data published in PubChem BioAssay AID1159580 (chemical genetic matrix, 2015).
Where “and” joins values, the source holds several entries; their conditions need not be identical. Equal entries are not always repeated. Screen size: about 5,500 compounds; about 2,000 (36%) were called active. Roughly 18% stayed inconclusive and do not appear here. Cut-off read from the data, not from the text of the source: active = normalized growth mostly below about 0.91 (no sharp cut-off); inconclusive = no clear call, values can overlap the other calls; inactive = mostly above about 0.92. The list shows a part of the results.

Experiment: chemical genetic growth profiling, strain panel (AID 1159580);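 note: tested at 20 µM; growth read once vehicle control cultures reached saturation at 30 °C; 1 = growth at the plate median or of vehicle wells; lower values mean less growth of the strain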
Conditions: S. cerevisiae deletion strains, growth OD

Measured: normalized growth

CCOC(=O)CCC(=O)O[C@H]1[C@H](O[C@@H]2[C@@H](C)[C@H](O[C@H]3C[C@@](C)(OC)[C@@H](O)[C@H](C)O3)[C@@H](C)C(=O)O[C@H](CC)[C@@](C)(O)[C@H](O)[C@@H](C)C(=O)[C@H](C)C[C@@]2(C)O)O[C@H](C)C[C@@H]1N(C)C
inactive: locus YAL021C, strain ccr4, active compounds read low 1.01 | locus YAL026C, strain drs2, active compounds read low 1.02 | locus YAL030W, strain snc1, active compounds read low 0.99 | locus YBL061C, strain skt5, active compounds read low 0.994 | locus YBR009C, strain hhf1, active compounds read low 0.993 | locus YBR021W, strain FUR4, active compounds read low 0.997 | locus YBR023C, strain chs3, active compounds read low 0.999 | locus YBR171W, strain sec66, active compounds read low 1.01 | locus YBR229C, strain ROT2, active compounds read low 0.949 | locus YBR231C, strain swc5, active compounds read low 0.971 | locus YBR279W, strain paf1, active compounds read low 1.01 | locus YCL011C, strain gbp2, active compounds read low 1.01 | locus YCL016C, strain dcc1, active compounds read low 0.992 | locus YCL029C, strain bik1, active compounds read low 0.99 | locus YCL069W, strain vba3, active compounds read low 1 | locus YCR088W, strain abp1, active compounds read low 1.01 | locus YDL005C, strain med2, active compounds read low 0.994 | locus YDL035C, strain GPR1, active compounds read low 0.945 | locus YDL040C, strain nat1, active compounds read low 0.995 | locus YDL074C, strain BRE1, active compounds read low 0.962 | locus YDL101C, strain DUN1, active compounds read low 0.977 | locus YDL134C, strain PPH21, active compounds read low 0.963 | locus YDL185W, strain tfp1, active compounds read low 0.971 | locus YDL192W, strain arf1, active compounds read low 0.985 | locus YDR001C, strain nth1, active compounds read low 1.01 | locus YDR069C, strain doa4, active compounds read low 0.983 | locus YDR101C, strain arx1, active compounds read low 0.953 | locus YDR137W, strain rgp1, active compounds read low 1.01 | locus YDR150W, strain NUM1, active compounds read low 0.988 | locus YDR159W, strain sac3, active compounds read low 0.979 | locus YDR162C, strain NBP2, active compounds read low 0.955 | locus YDR195W, strain ref2 0.956 | locus YDR297W, strain sur2, active compounds read low 1 | locus YDR318W, strain mcm21, active compounds read low 0.996 | locus YDR334W, strain swr1, active compounds read low 1 | locus YDR335W, strain msn5, active compounds read low 0.993 | locus YDR388W, active compounds read low 0.984 | locus YDR392W, strain spt3, active compounds read low 1.03 | locus YDR502C, strain sam2, active compounds read low 0.991 | locus YEL003W, strain gim4, active compounds read low 1.01 | locus YEL037C, strain rad23, active compounds read low 1.01 | locus YEL061C, strain CIN8 (second series), active compounds read low 1.02 | locus YEL061C, strain CIN8, active compounds read low 0.989 | locus YER015W, strain faa2, active compounds read low 0.986 | locus YER016W, strain bim1, active compounds read low 1.01 | locus YER110C, active compounds read low 0.99 | locus YER111C, strain swi4, active compounds read low 0.996 | locus YER155C, strain BEM2 (second series), active compounds read low 0.985 | locus YER155C, strain BEM2, active compounds read low 0.999 | locus YER167W, strain BCK2, active compounds read low 0.999 | locus YFR010W, strain ubp6, active compounds read low 1.03 | locus YGL078C, strain dbp3, active compounds read low 0.994 | locus YGL086W, strain mad1, active compounds read low 0.972 | locus YGL167C, strain pmr1, active compounds read low 1 | locus YGL173C, strain kem1, active compounds read low 1 | locus YGL227W, strain vid30, active compounds read low 1.01 | locus YGL240W, strain doc1, active compounds read low 0.975 | locus YGL248W, strain PDE1, active compounds read low 0.986 | locus YGL253W, strain hxk2, active compounds read low 1.01 | locus YGR135W, strain pre9, active compounds read low 1.05 | locus YGR252W, strain gcn5, active compounds read low 1.07 | locus YHR013C, strain ard1, active compounds read low 0.997 | locus YHR027C, strain rpn1, active compounds read low 1.02 | locus YHR030C, strain SLT2, active compounds read low 0.995 and 1.03 | locus YHR079C, strain IRE1 (second series), active compounds read low 0.962 | locus YHR079C, strain IRE1, active compounds read low 1.04 | locus YHR094C, strain hxt1, active compounds read low 0.985 | locus YHR129C, strain ARP1, active compounds read low 0.986 | locus YHR142W, strain chs7, active compounds read low 1.03 | locus YHR200W, strain rpn10, active compounds read low 0.98 | locus YIL066C, strain RNR3, active compounds read low 0.974 | locus YIL073C, strain SPO22, active compounds read low 1 | locus YIL125W, strain kgd1, active compounds read low 0.985 | locus YIR030C, strain dcg1, active compounds read low 0.997 | locus YJL092W, strain hpr5, active compounds read low 1.01 | locus YJL095W, strain BCK1 (second series), active compounds read low 0.99 | locus YJL095W, strain BCK1, active compounds read low 0.99 and 1.02 | locus YJL115W, strain asf1, active compounds read low 1 | locus YJL129C, strain trk1, active compounds read low 1 | locus YJL134W, strain LCB3, active compounds read low 0.993 | locus YJL154C, strain vps35, active compounds read low 1.01 | locus YJL164C, strain tpk1, active compounds read low 0.999 | locus YJL166W, strain qcr8, active compounds read low 0.993 | locus YJL168C, strain set2, active compounds read low 0.985 | locus YJL187C, strain SWE1 (second series), active compounds read low 0.991 | locus YJR043C, strain POL32, active compounds read low 0.963 | locus YJR066W, strain TOR1, active compounds read low 0.89 | locus YJR075W, strain HOC1, active compounds read low 0.983 | locus YKL009W, strain mrt4, active compounds read low 0.971 | locus YKL068W, active compounds read low 0.987 | locus YKL085W, strain MDH1 (second series), active compounds read low 0.995 | locus YKL085W, strain MDH1, active compounds read low 0.995 | locus YKL160W, strain elf1, active compounds read low 1 | locus YKR001C, strain vps1, active compounds read low 0.981 | locus YKR026C, strain gcn3, active compounds read low 1.01 | locus YKR091W, strain srl3, active compounds read low 1 | locus YLL001W, strain dnm1, active compounds read low 1 | locus YLL026W, active compounds read low 0.991 | locus YLL041C, strain sdh2, active compounds read low 1 | locus YLR027C, strain aat2, active compounds read low 0.986 | locus YLR039C, strain RIC1, active compounds read low 0.932 | locus YLR058C, strain SHM2, active compounds read low 0.975 | locus YLR102C, strain apc9, active compounds read low 0.986 | locus YLR113W, strain HOG1, active compounds read low 1.11 | locus YLR221C, strain rsa3, active compounds read low 1 | locus YLR258W, strain gsy2, active compounds read low 0.983 | locus YLR262C, strain YPT6 (second series), active compounds read low 1.04 | locus YLR262C, strain YPT6, active compounds read low 0.885 | locus YLR268W, strain sec22, active compounds read low 0.97 | locus YLR320W, strain mms22, active compounds read low 0.996 | locus YLR330W, strain CHS5, active compounds read low 0.985 | locus YLR342W, strain FKS1 (second series), active compounds read low 0.985 | locus YLR342W, strain FKS1, active compounds read low 0.985 | locus YLR357W, strain rsc2, active compounds read low 0.982 | locus YLR370C, strain arc18, active compounds read low 1.02 | locus YLR371W, strain rom2, active compounds read low 0.992 | locus YLR384C, strain iki3, active compounds read low 0.981 | locus YLR418C, strain cdc73, active compounds read low 1.01 | locus YML016C, strain PPZ1, active compounds read low 0.987 | locus YML032C, strain rad52, active compounds read low 0.982 | locus YML120C, strain ndi1, active compounds read low 0.995 | locus YML124C, strain tub3, active compounds read low 0.988 | locus YMR058W, strain fet3, active compounds read low 1.01 | locus YMR078C, strain ctf18, active compounds read low 0.983 | locus YMR125W, strain sto1, active compounds read low 1.01 | locus YMR129W, active compounds read low 0.993 | locus YMR205C, strain PFK2, active compounds read low 0.99 | locus YMR223W, strain ubp8, active compounds read low 1.03 | locus YMR231W, strain pep5, active compounds read low 0.998 | locus YMR263W, strain SAP30, active compounds read low 0.984 | locus YMR307W, strain GAS1, active compounds read low 0.97 | locus YNL067W, strain RPL9B, active compounds read low 0.992 | locus YNL071W, strain lat1, active compounds read low 0.996 | locus YNL153C, strain GIM3, active compounds read low 0.983 | locus YNL183C, strain NPR1, active compounds read low 0.981 | locus YNL209W, strain ssb2, active compounds read low 0.991 | locus YNL233W, strain BNI4, active compounds read low 0.988 | locus YNL248C, strain rpa49, active compounds read low 1.04 | locus YNL250W, strain rad50, active compounds read low 0.99 | locus YNL271C, strain bni1, active compounds read low 0.997 | locus YNL298W, strain CLA4, active compounds read low 0.99 | locus YNL307C, strain MCK1, active compounds read low 0.989 | locus YNL322C, strain KRE1 (second series), active compounds read low 0.988 | locus YNL322C, strain KRE1, active compounds read low 0.995 | locus YNR049C, strain mso1, active compounds read low 0.988 | locus YNR052C, strain pop2, active compounds read low 1 | locus YOL012C, strain htz1 0.719 | locus YOL147C, strain pex11, active compounds read low 0.995 | locus YOR001W, strain rrp6, active compounds read low 1 | locus YOR061W, strain CKA2, active compounds read low 0.966 | locus YOR069W, strain VPS5, active compounds read low 0.991 | locus YOR070C, strain gyp1, active compounds read low 0.991 | locus YOR080W, strain dia2, active compounds read low 0.978 | locus YOR083W, strain WHI5, active compounds read low 1.02 | locus YOR106W, strain vam3, active compounds read low 0.989 | locus YOR136W, strain idh2, active compounds read low 0.982 | locus YOR144C, strain elg1, active compounds read low 0.987 | locus YOR184W, strain ser1, active compounds read low 0.98 | locus YOR231W, strain MKK1, active compounds read low 1.07 | locus YOR265W, strain rbl2, active compounds read low 0.984 | locus YOR270C, strain vph1, active compounds read low 1.03 | locus YOR290C, strain snf2, active compounds read low 1.03 | locus YOR316C, strain cot1, active compounds read low 0.975 | locus YPL051W, strain arl3, active compounds read low 0.988 | locus YPL078C, strain atp4, active compounds read low 0.991 | locus YPL106C, strain sse1, active compounds read low 0.986 | locus YPL240C, strain hsp82, active compounds read low 1.01 | locus YPL241C, strain CIN2, active compounds read low 0.979 | locus YPL256C, strain CLN2, active compounds read low 1.05 | locus YPR119W, strain clb2, active compounds read low 0.988 | locus YPR141C, strain kar3, active compounds read low 0.987 | locus YPR163C, strain tif3, active compounds read low 0.989 | locus YPR167C, strain met16, active compounds read low 0.991 | strain wtn01, active compounds read low 0.99
